Measured values published in PubChem BioAssay (NCI).
The panel holds about 79,000 compounds, 15% with a hit somewhere; the sample as a whole holds those more often. The source made the active and inactive calls. Cut-off read from the data, not from the text of the source: active = growth inhibition above about 70%; inactive = the rest.

Experiments:
[1] = NCI Yeast Anticancer Drug Screen. Data for the rad52 strain (AID 147);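 note: 0% = growth of vehicle-treated control cultures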; settings: S. cerevisiae rad52 mutant growth inhibition, hits give high values
In short: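 Inhibition of yeast growth, referenced to vehicle controls, was the measured output for a strain with defective DNA damage repair.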

[2] = NCI Yeast Anticancer Drug Screen. Data for the rad50EPP+ strain (AID 151);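 note: 0% = growth of vehicle-treated control cultures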; settings: S. cerevisiae rad50 mutant strain, hits give high values
In short: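 Genetically defined yeast (rad50EPP+, DNA damage repair alteration) is grown with compound, and inhibition of growth is expressed relative to vehicle-treated controls.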

[3] = NCI Yeast Anticancer Drug Screen. Data for the mgt1 strain (AID 153); settings: S. cerevisiae mgt1 mutant growth inhibition, hits give high values
In short: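 In the mgt1 strain, test compounds were added and growth inhibition was determined relative to vehicle-treated controls.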

[4] = NCI Yeast Anticancer Drug Screen. Data for the rad50 strain (AID 155);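 note: 0% = growth of vehicle-only cultures of the same strain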; settings: S. cerevisiae rad50 strain growth inhibition, hits give high values
In short: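 Inhibition values express reduced yeast growth in compound-treated cultures relative to vehicle-treated controls.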

[5] = NCI Yeast Anticancer Drug Screen. Data for the mec2-1 strain (AID 157); settings: S. cerevisiae mec2-1 strain, hits give high values
In short: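 Each compound was tested on mec2-1 yeast, a strain altered in DNA damage repair or cell cycle control. Growth inhibition is reported relative to vehicle.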

[6] = NCI Yeast Anticancer Drug Screen. Data for the rad14 strain (AID 159);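 note: 0% = growth of vehicle-treated control cultures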; settings: S. cerevisiae rad14 strain growth inhibition, hits give high values
In short: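 A mutant yeast strain defective in DNA damage repair is treated with compound; inhibition of its growth is scored against untreated, vehicle-exposed cultures.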

[7] = NCI Yeast Anticancer Drug Screen. Data for the sgs1 mgt1 strain (AID 161);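 note: 0% = growth of cultures given vehicle only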; settings: S. cerevisiae sgs1 mgt1 strain, hits give high values
In short: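 Inhibition of yeast growth, normalised to vehicle-treated controls, is reported for a strain bearing genetic alterations in DNA damage repair.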

[8] = NCI Yeast Anticancer Drug Screen. Data for the CLN2oe strain (AID 163);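 note: 0% = growth of vehicle-only control cultures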; settings: S. cerevisiae CLN2oe strain, hits give high values
In short: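 First, the altered yeast strain was treated with each compound; second, its growth was measured; finally, inhibition was derived by comparison with vehicle controls.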

[9] = NCI Yeast Anticancer Drug Screen. Data for the cln2 rad14 strain (AID 165);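 note: 0% = growth equal to vehicle treated cultures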; settings: S. cerevisiae cln2 rad14 strain, hits give high values
In short: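 Test compounds were added to cln2 rad14 yeast cultures; inhibition of growth was then determined by comparison with vehicle treatment.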

[10] = NCI Yeast Anticancer Drug Screen. Data for the bub3 strain (AID 167); settings: S. cerevisiae bub3 mutant strain, hits give high values
In short: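 Steps: expose the mutant yeast strain to compound; grow alongside vehicle-treated cultures; measure growth; express inhibition against the vehicle cultures.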

[11] = NCI Yeast Anticancer Drug Screen. Data for the wt2 strain (AID 169);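 note: 0% = growth of vehicle-treated yeast cultures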; settings: S. cerevisiae wt2 strain growth inhibition, hits give high values
In short: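 The panel's yeast strains carry defined changes in DNA repair or cell cycle genes. Each strain is grown with compound, and growth loss is scored relative to vehicle.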

[12] = NCI Yeast Anticancer Drug Screen. Data for the mlh1 strain (AID 171);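 note: 0% = growth of vehicle-treated control cultures of the same strain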; settings: S. cerevisiae mlh1 strain growth inhibition, hits give high values
In short: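 Inhibition values reflect reduced yeast growth in the presence of compound, referenced to vehicle controls, using a strain chosen for its alteration in DNA repair or cell cycle control.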

[13] = NCI Yeast Anticancer Drug Screen. Data for the sgs1 strain (AID 173);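 note: 0% = growth of vehicle-only control cultures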; settings: S. cerevisiae sgs1 mutant, hits give high values
In short: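 Vehicle-treated cultures served as reference for growth inhibition of a yeast strain altered in DNA damage repair or cell cycle control after compound exposure.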

[14] = NCI Yeast Anticancer Drug Screen. Data for the mlh1 rad18 strain (AID 175); settings: S. cerevisiae mlh1 rad18 strain growth inhibition, hits give high values
In short: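 Inhibition values reflect reduced growth of mutant yeast versus vehicle-treated controls following compound exposure; the mutations affect DNA damage repair.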

[15] = NCI Yeast Anticancer Drug Screen. Data for the rad18 strain (AID 177); settings: S. cerevisiae rad18 mutant growth inhibition, hits give high values
In short: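 Steps: expose repair-mutant yeast to compound; measure growth; express as inhibition relative to vehicle control.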

[16] = NCI Yeast Anticancer Drug Screen. Data for the wt1 strain (AID 149);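 note: 0% = growth of vehicle-treated wt1 cultures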; settings: S. cerevisiae wt1 strain (SPY 50644) growth inhibition, hits give high values
In short: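 Compounds are added to wt1 yeast cultures. Growth is then measured. Inhibition is expressed relative to vehicle-treated controls.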

[17] = at 5.0 µM (retest, dose inferred, filed as 0.5)
[18] = at 50.0 µM (retest, dose inferred, filed as 5.0)

Measured: growth inhibition

CN(C)CCCn1c2c3ccccc3ccc2c2oc(=O)c3ccccc3c21
active: [1]; at 11.0 µM 86% | [1]; at 33.0 µM 97% | [1]; at 100.0 µM 98% | [2]; at 11.0 µM 95% | [2]; at 33.0 µM 98% | [2]; at 100.0 µM 98% | [3]; at 33.0 µM 92% | [3]; at 100.0 µM 98% | [4]; at 11.0 µM 91% | [4]; at 33.0 µM 97% | [4]; [18] 98% | [4]; at 50.0 µM 99% | [4]; at 100.0 µM 98% | [5]; at 33.0 µM 88% | [5]; [18] 98% | [5]; at 50.0 µM 98.8% | [5]; at 100.0 µM 96% | [6]; at 33.0 µM 83% | [6]; at 100.0 µM 98% | [7]; [18] 75% | [7]; at 50.0 µM 98.7% | [8]; at 33.0 µM 86% | [8]; at 100.0 µM 97% | [9]; [18] 97% | [9]; at 50.0 µM 98.4% | [10]; at 33.0 µM 87% | [10]; [18] 98% | [10]; at 50.0 µM 99.2% | [10]; at 100.0 µM 98% | [11]; at 33.0 µM 93% | [11]; at 100.0 µM 97% | [12]; at 33.0 µM 90% | [12]; at 100.0 µM 98% | [13]; at 33.0 µM 85% | [13]; at 100.0 µM 96% | [14]; [18] 98% | [14]; at 50.0 µM 99.2% | [15]; at 33.0 µM 93% | [15]; at 100.0 µM 98%
inactive: [1]; at 1.2 µM 3% | [1]; at 3.7 µM 33% | [2]; at 1.2 µM 13% | [2]; at 3.7 µM 58% | [3]; at 1.2 µM 13% | [3]; at 3.7 µM 33% | [3]; at 11.0 µM 53% | [4]; at 1.2 µM 0% | [4]; at 3.7 µM 45% | [4]; [17] 22% | [5]; at 1.2 µM 0% | [5]; at 3.7 µM 28% | [5]; [17] 21% | [5]; at 11.0 µM 48% | [6]; at 1.2 µM -6% | [6]; at 3.7 µM 10% | [6]; at 11.0 µM 30% | [7]; [17] -9% | [8]; at 1.2 µM 3% | [8]; at 3.7 µM 14% | [8]; at 11.0 µM 44% | [9]; [17] -17% | [10]; at 1.2 µM 20% | [10]; at 3.7 µM 11% | [10]; [17] 12% | [10]; at 11.0 µM 23% | [11]; at 1.2 µM -22% | [11]; at 3.7 µM -9% | [11]; at 11.0 µM 50% | [12]; at 1.2 µM 22% | [12]; at 3.7 µM 30% | [12]; at 11.0 µM 53% | [13]; at 1.2 µM 0% | [13]; at 3.7 µM -2% | [13]; at 11.0 µM 34% | [14]; [17] -1% | [15]; at 1.2 µM -10% | [15]; at 3.7 µM -2% | [15]; at 11.0 µM 47%

COc1cccc(C(NC2=NCCC=N2)c2cc3c(cc2O)OCO3)c1O (stereo unspecified)
inactive: [1]; at 1.2 µM -1% | [1]; at 3.7 µM 2% | [1]; at 11.0 µM 21% | [1]; at 33.0 µM 56% | [1]; at 100.0 µM 66% | [16]; at 1.2 µM -2% | [16]; at 3.7 µM -4% | [16]; at 11.0 µM 2% | [16]; at 33.0 µM 5% | [16]; at 100.0 µM 8% | [3]; at 1.2 µM -1% | [3]; at 3.7 µM -5% | [3]; at 11.0 µM 12% | [3]; at 33.0 µM -22% | [3]; at 100.0 µM 10% | [4]; at 1.2 µM -1% | [4]; at 3.7 µM -1% | [4]; [17] -11% | [4]; at 11.0 µM -36% | [4]; at 33.0 µM 26% | [4]; at 50.0 µM 41.8% | [4]; at 100.0 µM 39% | [5]; at 1.2 µM 1% | [5]; at 3.7 µM -3% | [5]; [17] -20% | [5]; at 11.0 µM 7% | [5]; at 33.0 µM 15% | [5]; [18] 61% | [5]; at 50.0 µM 23.6% | [5]; at 100.0 µM 22% | [6]; at 1.2 µM 6% | [6]; at 3.7 µM 5% | [6]; at 11.0 µM 8% | [6]; at 33.0 µM 12% | [6]; at 100.0 µM 29% | [7]; [17] -47% | [8]; at 1.2 µM -2% | [8]; at 3.7 µM -8% | [8]; at 11.0 µM -1% | [8]; at 33.0 µM 4% | [8]; at 100.0 µM 21% | [9]; [17] 26% | [9]; [18] 13% | [9]; at 50.0 µM 44.6% | [10]; at 1.2 µM -9% | [10]; at 3.7 µM -3% | [10]; [17] -57% | [10]; at 11.0 µM -3% | [10]; at 33.0 µM -1% | [10]; at 50.0 µM 37.5% | [10]; at 100.0 µM 5% | [11]; at 1.2 µM 0% | [11]; at 3.7 µM 1% | [11]; at 11.0 µM 5% | [11]; at 33.0 µM 18% | [11]; at 100.0 µM 25% | [12]; at 1.2 µM -4% | [12]; at 3.7 µM -3% | [12]; at 11.0 µM 2% | [12]; at 33.0 µM 3% | [12]; at 100.0 µM 4% | [13]; at 1.2 µM 4% | [13]; at 3.7 µM 6% | [13]; at 11.0 µM 21% | [13]; at 33.0 µM 46% | [13]; at 100.0 µM 57% | [14]; [17] -31% | [14]; at 50.0 µM 49.2% | [15]; at 1.2 µM -2% | [15]; at 3.7 µM 0% | [15]; at 11.0 µM 9% | [15]; at 33.0 µM 23% | [15]; at 100.0 µM 56%
active: [4]; [18] 72% | [7]; [18] 77% | [7]; at 50.0 µM 72.3% | [10]; [18] 73% | [14]; [18] 72%
